Measurements as given in PubChem BioAssay (NCATS).
Results filed as inconclusive are left out. Activity calls are given as the source filed them. The call rests on the fitted dose curve; in most records, active means well fitted inhibition curve with a large enough effect; inconclusive means small, poorly fitted or top-dose-only effect; inactive means no such curve, though single readings can be large or run the other way.

Assay: qHTS Screen of the MIPE 4.0 Collection Against Ewings Sarcoma (TC32) (AID 1259256); further: nearly all actives have a fitted effect of over 45% in size;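 on viability (percent of control): 100% = DMSO-treated cells and 0% = medium-only wells without cells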
Conditions: TC32 Ewing sarcoma viability, CellTiter-Glo, 48 h; series mostly up to 45.8 µM; viability (percent of control): at the top concentration
Procedure, shortened: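 Dose series incubated 48 h with cells in RPMI plus 5% FBS, glutamine and penicillin/streptomycin; cell viability then quantified via CellTiter-Glo.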
Potency means the concentration at half of the fitted maximal effect.

SMILES | Potency | viability (percent of control)
Clc1ccccc1C(c1ccccc1)(c1ccccc1)n1cccn1 | 0.935 µM (active) | –
O=C(N[C@@H](COc1ccc2[nH]c(=O)[nH]c2c1)c1ccccc1)c1cccn(Cc2ccc(F)c(F)c2)c1=O | 18.7 µM (active) | –
CCOC(=O)c1cncn1[C@H](C)c1ccccc1 | – | 126% (inactive)
CC(=O)OCC1=C(C(=O)O)N2C(=O)[C@@H](N)[C@@H]2SC1 | – | 129% (inactive)
COc1cc([C@@H]2c3cc4c(cc3[C@@H](O)C3COC(=O)C32)OCO4)cc(OC)c1O (stereo not given in full) | – | 79% (inactive)
CCCC[N+]1(C)[C@H]2CC(OC(=O)[C@H](CO)c3ccccc3)C[C@H]1[C@H]1O[C@H]12 (stereo not given in full) | – | 122% (inactive)
CN(C)[C@@H]1C(=O)C(C(N)=O)=C(O)[C@@]2(O)C(=O)C3=C(O)c4c(O)cccc4[C@@](C)(O)[C@H]3[C@H](O)[C@@H]12 | – | 142% (inactive)
CC(C)(C)c1cc(C=C(C#N)C#N)cc(Br)c1O | 26.4 µM (active) | –
CCNC(=O)CC1N=C(c2ccc(Cl)cc2)c2cc(OC)ccc2-n2c(C)nnc21 (stereo not given) | 16.6 µM (active) | –
c1ccc2c(CN3CCNCC3)cccc2c1 | – | 128% (inactive)
CC(=CCCC1=CCC(C2=CC(=O)OC2O)OC1O)CCC1=C(C)CCCC1(C)C (stereo not given) | 20.9 µM (active) | –
CC(C)[C@]12O[C@@H]1[C@@H]1O[C@]13[C@]1(O[C@H]1C[C@@H]1C4=C(CC[C@@]13C)C(=O)OC4)[C@H]2O | – | 116% (inactive)
Cc1[nH]nc2ccc(-c3cncc(OC[C@@H](N)Cc4c[nH]c5ccccc45)c3)cc12 | 4.69 µM (active) | –
CN1[C@H]2CC(O)C[C@H]1[C@H]1O[C@H]12 (stereo not given in full) | 23.5 µM (active) | –
CC=C(C)C(=O)N[C@@H](c1ccccc1)[C@@H](O)C(=O)O[C@H]1C[C@@]2(O)[C@@H](OC(=O)c3ccccc3)[C@@H]3[C@]4(OC(C)=O)CO[C@@H]4C[C@H](O)[C@@]3(C)C(=O)[C@H](OC(C)=O)C(=C1C)C2(C)C | – | 111% (inactive)
CCOP(=O)(OCC)C(C)NC(=O)N(CCCl)N=O (stereo not given) | – | 113% (inactive)
CC=C(C)C(=O)O[C@H]1C(C)=C2[C@@H]3OC(=O)[C@@](C)(O)[C@@]3(O)[C@@H](OC(=O)CCC)C[C@](C)(OC(C)=O)[C@@H]2[C@@H]1OC(=O)CCCCCCC | 0.0418 µM (active) | –
CC(C)(C)[C@]1(O)C[C@@H]2OC(=O)C[C@@]23C(=O)O[C@@H]2OC(=O)[C@H](O)C213 (stereo not given in full) | – | 132% (inactive)
CSCC[C@@H](NC(=O)[C@@H](Cc1ccccc1)NC(=O)CNC(=O)CNC(=O)[C@@H](N)Cc1ccc(O)cc1)C(=O)O | – | 120% (inactive)
CC[C@@]1(O)C(=O)OCc2c1cc1n(c2=O)Cc2cc3ccccc3nc2-1 | 0.0037 µM (active) | –
O=C(Oc1ccc([N+](=O)[O-])cc1)N1CCN(Cc2cccc(Oc3ccccc3)c2)CC1 | – | 95.6% (inactive)
CCN1C[C@]2(OC(=O)c3ccccc3NC(C)=O)CC[C@H](OC)[C@@]34[C@H]5CC6[C@@H](OC)C[C@](O)(C(C[C@@H]23)[C@@H]14)[C@@]5(O)[C@@H]6OC | – | 123% (inactive)
NC1=NC(=O)N2CC12 (stereo not given) | – | 89% (inactive)
COc1ccc(N(C(=O)Oc2c(C)cccc2C)c2ccnc(Nc3ccc(N4CCN(C)CC4)cc3)n2)c(OC)c1 | 2.64 µM (active) | –
CC(C)(O)C(=O)Nc1ccc([N+](=O)[O-])c(C(F)(F)F)c1 | 23.5 µM (active) | –
C#C[C@]1(O)C=C[C@@H]2[C@@H]3CCC4=CC(=O)CC[C@@H]4[C@H]3CC[C@@]21CC | – | 119% (inactive)
CC1(N2CCC(n3c([C@@H]4CCCNC4)nc4ccccc43)CC2)CCCCCCC1 | 9.35 µM (active) | –
C[C@]12CC[C@H]3[C@@H](CCC4=CC(=O)CC[C@@]43C)[C@H]1CC[C@H]2O | – | 122% (inactive)
O=C(Oc1ccc([N+](=O)[O-])cc1)N1CCC(C(O)(c2ccc3c(c2)OCO3)c2ccc3c(c2)OCO3)CC1 | – | 100% (inactive)
C[C@]12CC[C@H](O)CC1=CC[C@H]1[C@H]3CCC(=O)[C@@]3(C)CC[C@@H]12 | 16.6 µM (active) | –
